# From PubChem BioAssay (Tox21)
# Records with an inconclusive call do not appear. Values without a mark were called inactive. Calls come from the whole dose curve.
# Experiment: qHTS assay for small molecule agonists of the antioxidant response element (ARE) signaling pathway - cell viability counter screen (AID 743203); note: nearly all actives have a fitted effect of over 55% in size
# Details: ARE-bla HepG2 viability, CellTiter-Glo luminescence, 16 h; series mostly up to 73.3 µM; viability change, negative = cytotoxic: at the top concentration
# Excerpt: National Center for Advancing Translational Sciences [NCATS]
# NIH Chemical Genomics Center [NCGC]
# U.S. Environmental Protection Agency [EPA]
# National Institutes of Environmental Health Sciences [NIEHS]
# National Toxicology Program [NTP]
# U.S. Food and Drug Administration [FDA]
# Oxidative stress has been implicated in the pathogenesis of a variety of diseases ranging from cancer to neurodegeneration. The antioxidant response element (ARE) signaling pathway plays an important role in the amelioration of oxidative stress. The CellSensor ARE-bla HepG2 cell line (Invitrogen) can be used for analyzing the Nrf2/antioxidant response signaling pathway. Nrf2 (NF-E2-related factor 2) and Nrf1 are transcription factors that bind to AREs and activate these genes. The CellSensor ARE-bla Hep G2 cell line contains a beta-lactamase reporter gene under control of the Antioxidant Response Element (ARE) stably integrated into HepG2 cells. The activation of the report gene under culture conditions can be detected by fluorescence intensity. This cell line has been used to screen the Tox21 10K compound library to identify agonists that induce oxidative stress. The cytotoxicity of the Tox21 compound library against the ARE-bla cell line was tested in parallel by measuring the cell viability using CellTiter-Glo assay (Promega, Madison, WI) in the same wells.
# Tox21 Assay Protocol Summary:
# ARE-bla HepG2 cells were dispensed at 2,000 cells/5 ul/well in 1536-well white wall/solid bottom plates using a Multidrop Combi (ThermoFisher Scientific, Waltham, MA) dispenser. After the assay plates were incubated at 37C/5% CO2 for 5 hrs, 23 nL of compounds dissolved in DMSO, positive controls or DMSO only was transferred to the assay plate by a pintool work station (Kalypsys, San Diego, CA). The plates were incubated at 37C/5% CO2 for 16 hrs, followed by addition of 4 ul/well of CellTiter-Glo reagent into the assay plates using a Flying Reagent Dispenser (Aurora Discovery, San Diego, CA). After 30 min incubation at room temperature, the luminescence intensity in the assay plates was measured using a ViewLux (PerkinElmer, Shelton, CT) plate reader.
# % is set by controls: 0 for no effect and ±100 for the full control effect.
row,SMILES,"viability change, negative = cytotoxic"
1,CN1CCN(C2=Nc3ccccc3Sc3ccc(Cl)cc32)CC1,-7.66%
2,CCN(CC)CCOC(=O)C1(c2ccccc2)CCCC1,3.32%
3,C=C(C)C(=O)OCCOc1ccccc1,11.3%
4,NCCCOCCOCCOCCCN,-0.0961%
5,O=S(=O)(O)c1ccc(O)c2ncccc12,8.35%
6,CC(C)c1ccccc1C(C)C,-2.05%
7,OC(CCN1CCCCC1)(c1ccccc1)C1CCCCC1 (stereo not given),0.0725%
8,COC(Cc1ccccc1)OC,-0.846%
9,CC1(C)[C@H]2CC[C@]1(C)[C@H](O)C2,11.7%
10,N=C(N=C(N)N)N1CCOCC1,8.64%
11,O=S1(=O)N=C(O)c2ccccc21,-7.1%
12,CN(C)CC[C@@H](c1ccc(Br)cc1)c1ccccn1,-2.33%
13,CCOc1nc2cccc(C(=O)O)c2n1Cc1ccc(-c2ccccc2-c2nn[nH]n2)cc1,-0.956%
14,C=CC(=O)OCCOC(=O)CCC(=O)O,0.479%
15,CC(C)(C)C(=O)OCOP(=O)(COCCn1cnc2c(N)ncnc21)OCOC(=O)C(C)(C)C,-25.1%
16,Cc1ccc(C(C)c2ccc(C)c(C)c2)cc1C,-18.9%
17,Cc1cc(NC(=O)C(=O)O)cc(C)c1Oc1ccc(O)c2c1CCC2,10.2%
18,CN(C)CCCNCCCN,5.49%
19,CCCCCCCCCCCCCCCC(=O)OC/C=C(C)/C=C/C=C(C)/C=C/C1=C(C)CCCC1(C)C,0.0871%
20,CC(C)=CCCC(C)CC=O (stereo not given),-0.638%

row,SMILES,"viability change, negative = cytotoxic"
1,CNS(=O)(=O)Cc1ccc2[nH]cc(CCN(C)C)c2c1,-7.95%
2,Nc1nc(N)c(-c2ccccc2)s1,-2.71%
3,O=C(/C=C/c1ccc(O)c(O)c1)O[C@@H]1C[C@](O)(C(=O)O)C[C@@H](O)[C@H]1O,1.88% [at 94.8 µM]
4,CCOC(=O)CC(=O)c1cc(F)c(Cl)nc1Cl,-3.38% [at 94.8 µM]
5,C[Si](C)O[Si](C)(C)O[Si](C)(C)O[Si](C)C,3.51%
6,CCOc1cc(OCC)c(C(=O)CCC(=O)O)cc1OCC,11.9%
7,CC(=O)c1c(C)c([N+](=O)[O-])c(C(C)(C)C)c([N+](=O)[O-])c1C,-14.6%
8,Cc1occc1S,-17.8%
9,Cl/C(=C\n1cncn1)c1ccc(Cl)cc1Cl,-3.49%
10,COC(=O)CSc1cc(N=c2sc(=O)n3n2CCCC3)c(F)cc1Cl,0.418%
11,CCCCCCCCC(CO)CCCCCC (stereo not given),9.63%
12,Cc1ccc(O)c([C@H](CCN(C(C)C)C(C)C)c2ccccc2)c1,-13.1%
13,CC(C)NCC(O)COc1ccc(CC(N)=O)cc1 (stereo not given),0.0581%
14,O=C(CC(=O)c1ccccc1)c1ccccc1,-0.403% [at 94.8 µM]
15,CN1CCC[C@@H]1c1cccnc1,0.453%
16,CCCCCCCCCO,-0.0559%
17,CC(C)(Oc1ccc(Cl)cc1)C(=O)OCCCOC(=O)C(C)(C)Oc1ccc(Cl)cc1,-1.3%
18,NC1CCN(c2nc3c(cc2F)c(=O)c(C(=O)O)cn3-c2ccc(F)cc2F)C1 (stereo not given),12.1%
19,CCCCOc1ccc(CC(=O)NO)cc1,-28.4%
20,COc1ccc(C(C)=O)cc1,0.505% [at 94.8 µM]
